# PubChem BioAssay AID1159580 (chemical genetic matrix, 2015)
# Values joined by “and” are separate entries in the source; they are usually repeats but may differ in a detail not shown here. Equal values may be shown once. Among all 5,500 compounds or so, about 2,000 (36%) were called active. About 18% were inconclusive and are not listed. This is one part of the list. A number with no mark means an inactive call. No stated cut-off is given here; in the data, active means normalized growth mostly below about 0.91 (no sharp cut-off); inconclusive means no clear call, values can overlap the other calls; inactive means mostly above about 0.92.
# Test: chemical genetic growth profiling, strain panel (AID 1159580);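 further: tested at 20 µM; growth read once vehicle control cultures reached saturation at 30 °C; 1 = growth at the plate median or of vehicle wells; lower values mean less growth of the strain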
# Conditions: S. cerevisiae deletion strains, growth OD
compound,measurement,setting,value
CC1(C)C2CC[C@]3(C)C(C(=O)C=C4[C@@H]5C[C@@](C)(C(=O)O)CC[C@]5(C)CC[C@]43C)[C@@]2(C)CC[C@@H]1O (stereo not given in full),normalized growth,"locus YAL013W, strain DEP1, active compounds read low",1.02
same,normalized growth,"locus YAL021C, strain ccr4, active compounds read low",1.02
same,normalized growth,"locus YAL026C, strain drs2, active compounds read low",0.999
same,normalized growth,"locus YAL030W, strain snc1, active compounds read low",1
same,normalized growth,"locus YBL061C, strain skt5, active compounds read low",1.02
same,normalized growth,"locus YBR009C, strain hhf1, active compounds read low",0.93
same,normalized growth,"locus YBR021W, strain FUR4, active compounds read low",0.961
same,normalized growth,"locus YBR023C, strain chs3, active compounds read low",1.02
same,normalized growth,"locus YBR171W, strain sec66, active compounds read low",1
same,normalized growth,"locus YBR229C, strain ROT2, active compounds read low",1.06
same,normalized growth,"locus YBR231C, strain swc5, active compounds read low",1.08
same,normalized growth,"locus YBR279W, strain paf1, active compounds read low",1.03
same,normalized growth,"locus YCL011C, strain gbp2, active compounds read low",0.988
same,normalized growth,"locus YCL016C, strain dcc1, active compounds read low",1.03
same,normalized growth,"locus YCL029C, strain bik1, active compounds read low",0.956
same,normalized growth,"locus YCL069W, strain vba3, active compounds read low",1
same,normalized growth,"locus YCR088W, strain abp1, active compounds read low",1.02
same,normalized growth,"locus YDL005C, strain med2, active compounds read low",1.01
same,normalized growth,"locus YDL035C, strain GPR1, active compounds read low",0.873
same,normalized growth,"locus YDL040C, strain nat1, active compounds read low",1.03
same,normalized growth,"locus YDL074C, strain BRE1, active compounds read low",1.02
same,normalized growth,"locus YDL101C, strain DUN1, active compounds read low",1.02
same,normalized growth,"locus YDL185W, strain tfp1, active compounds read low",1.04
same,normalized growth,"locus YDL192W, strain arf1, active compounds read low",0.996
same,normalized growth,"locus YDR001C, strain nth1, active compounds read low",1.01
same,normalized growth,"locus YDR069C, strain doa4, active compounds read low",1
same,normalized growth,"locus YDR101C, strain arx1, active compounds read low",0.98
same,normalized growth,"locus YDR137W, strain rgp1, active compounds read low",0.879
same,normalized growth,"locus YDR159W, strain sac3, active compounds read low",0.908
same,normalized growth,"locus YDR162C, strain NBP2, active compounds read low",0.986
same,normalized growth,"locus YDR195W, strain ref2",1.07
same,normalized growth,"locus YDR297W, strain sur2, active compounds read low",0.978
same,normalized growth,"locus YDR318W, strain mcm21, active compounds read low",0.997
same,normalized growth,"locus YDR334W, strain swr1, active compounds read low",0.964
same,normalized growth,"locus YDR335W, strain msn5, active compounds read low",1.01
same,normalized growth,"locus YDR388W, active compounds read low",1.01
same,normalized growth,"locus YDR392W, strain spt3, active compounds read low",1.02
same,normalized growth,"locus YDR502C, strain sam2, active compounds read low",0.968
same,normalized growth,"locus YEL003W, strain gim4, active compounds read low",0.932
same,normalized growth,"locus YEL037C, strain rad23, active compounds read low",1
same,normalized growth,"locus YEL061C, strain CIN8 (second series), active compounds read low",1.01
same,normalized growth,"locus YER015W, strain faa2, active compounds read low",1.02
same,normalized growth,"locus YER016W, strain bim1, active compounds read low",1.01
same,normalized growth,"locus YER110C, active compounds read low",1.04
same,normalized growth,"locus YER111C, strain swi4, active compounds read low",1.03
same,normalized growth,"locus YER155C, strain BEM2 (second series), active compounds read low",1.13
same,normalized growth,"locus YER155C, strain BEM2, active compounds read low",1.06
same,normalized growth,"locus YER167W, strain BCK2, active compounds read low",1.07
same,normalized growth,"locus YFR010W, strain ubp6, active compounds read low",0.943
same,normalized growth,"locus YGL078C, strain dbp3, active compounds read low",0.907 (active)
same,normalized growth,"locus YGL086W, strain mad1, active compounds read low",1.01
same,normalized growth,"locus YGL167C, strain pmr1, active compounds read low",0.996
same,normalized growth,"locus YGL173C, strain kem1, active compounds read low",0.876 (active)
same,normalized growth,"locus YGL227W, strain vid30, active compounds read low",1.02
same,normalized growth,"locus YGL240W, strain doc1, active compounds read low",0.986
same,normalized growth,"locus YGL248W, strain PDE1, active compounds read low",0.985
same,normalized growth,"locus YGL253W, strain hxk2, active compounds read low",1.02
same,normalized growth,"locus YGR078C, strain PAC10, active compounds read low",1.02
same,normalized growth,"locus YGR135W, strain pre9, active compounds read low",0.981
same,normalized growth,"locus YGR252W, strain gcn5, active compounds read low",0.833
same,normalized growth,"locus YHR013C, strain ard1, active compounds read low",1.1
same,normalized growth,"locus YHR027C, strain rpn1, active compounds read low",0.956
same,normalized growth,"locus YHR030C, strain SLT2, active compounds read low",1.07 and 0.991
same,normalized growth,"locus YHR079C, strain IRE1 (second series), active compounds read low",1.02
same,normalized growth,"locus YHR079C, strain IRE1, active compounds read low",0.973
same,normalized growth,"locus YHR094C, strain hxt1, active compounds read low",1.03
same,normalized growth,"locus YHR129C, strain ARP1, active compounds read low",1.07
same,normalized growth,"locus YHR142W, strain chs7, active compounds read low",1.01
same,normalized growth,"locus YHR200W, strain rpn10, active compounds read low",1.03
same,normalized growth,"locus YIL066C, strain RNR3, active compounds read low",1.03
same,normalized growth,"locus YIL073C, strain SPO22, active compounds read low",0.956
same,normalized growth,"locus YIL125W, strain kgd1, active compounds read low",1.01
same,normalized growth,"locus YIR030C, strain dcg1, active compounds read low",1.01
same,normalized growth,"locus YJL092W, strain hpr5, active compounds read low",1.02
same,normalized growth,"locus YJL095W, strain BCK1 (second series), active compounds read low",1.02
same,normalized growth,"locus YJL095W, strain BCK1, active compounds read low",0.971 and 0.979
same,normalized growth,"locus YJL115W, strain asf1, active compounds read low",1.01
same,normalized growth,"locus YJL129C, strain trk1, active compounds read low",1.04
same,normalized growth,"locus YJL134W, strain LCB3, active compounds read low",1.05
same,normalized growth,"locus YJL154C, strain vps35, active compounds read low",1.01
same,normalized growth,"locus YJL164C, strain tpk1, active compounds read low",0.946
same,normalized growth,"locus YJL166W, strain qcr8, active compounds read low",0.974
same,normalized growth,"locus YJL168C, strain set2, active compounds read low",1.03
same,normalized growth,"locus YJL187C, strain SWE1 (second series), active compounds read low",1
same,normalized growth,"locus YJR043C, strain POL32, active compounds read low",0.99
same,normalized growth,"locus YJR066W, strain TOR1, active compounds read low",0.953
same,normalized growth,"locus YJR075W, strain HOC1, active compounds read low",1.04
same,normalized growth,"locus YKL009W, strain mrt4, active compounds read low",0.864 (active)
same,normalized growth,"locus YKL068W, active compounds read low",1.08 [resistant] (active)
same,normalized growth,"locus YKL085W, strain MDH1 (second series), active compounds read low",1.07 [resistant] (active)
same,normalized growth,"locus YKL085W, strain MDH1, active compounds read low",1.07 [resistant] (active)
same,normalized growth,"locus YKL160W, strain elf1, active compounds read low",1.01
same,normalized growth,"locus YKL190W, strain CNB1, active compounds read low",1.08
same,normalized growth,"locus YKR001C, strain vps1, active compounds read low",0.992
same,normalized growth,"locus YKR026C, strain gcn3, active compounds read low",1.02
same,normalized growth,"locus YKR091W, strain srl3, active compounds read low",1.01
same,normalized growth,"locus YLL001W, strain dnm1, active compounds read low",0.952
same,normalized growth,"locus YLL026W, active compounds read low",1.01
same,normalized growth,"locus YLL041C, strain sdh2, active compounds read low",1.03
same,normalized growth,"locus YLR027C, strain aat2, active compounds read low",1
same,normalized growth,"locus YLR039C, strain RIC1, active compounds read low",1.03
same,normalized growth,"locus YLR058C, strain SHM2, active compounds read low",1.01
same,normalized growth,"locus YLR102C, strain apc9, active compounds read low",1.03
same,normalized growth,"locus YLR113W, strain HOG1, active compounds read low",0.974
same,normalized growth,"locus YLR221C, strain rsa3, active compounds read low",0.918
same,normalized growth,"locus YLR258W, strain gsy2, active compounds read low",1
same,normalized growth,"locus YLR262C, strain YPT6 (second series), active compounds read low",0.88
same,normalized growth,"locus YLR262C, strain YPT6, active compounds read low",0.933
same,normalized growth,"locus YLR268W, strain sec22, active compounds read low",0.953
same,normalized growth,"locus YLR320W, strain mms22, active compounds read low",0.941
same,normalized growth,"locus YLR330W, strain CHS5, active compounds read low",1.06
same,normalized growth,"locus YLR342W, strain FKS1 (second series), active compounds read low",0.977
same,normalized growth,"locus YLR342W, strain FKS1, active compounds read low",0.961
same,normalized growth,"locus YLR357W, strain rsc2, active compounds read low",1.08
same,normalized growth,"locus YLR370C, strain arc18, active compounds read low",1.04
same,normalized growth,"locus YLR371W, strain rom2, active compounds read low",1.04
same,normalized growth,"locus YLR384C, strain iki3, active compounds read low",1.03
same,normalized growth,"locus YLR418C, strain cdc73, active compounds read low",0.991
same,normalized growth,"locus YML016C, strain PPZ1, active compounds read low",1.05
same,normalized growth,"locus YML032C, strain rad52, active compounds read low",0.973
same,normalized growth,"locus YML120C, strain ndi1, active compounds read low",0.933
same,normalized growth,"locus YML124C, strain tub3, active compounds read low",1.03
same,normalized growth,"locus YMR058W, strain fet3, active compounds read low",0.983
same,normalized growth,"locus YMR078C, strain ctf18, active compounds read low",1.04
same,normalized growth,"locus YMR125W, strain sto1, active compounds read low",1.12 [resistant] (active)
same,normalized growth,"locus YMR129W, active compounds read low",1.02
same,normalized growth,"locus YMR205C, strain PFK2, active compounds read low",0.99
same,normalized growth,"locus YMR223W, strain ubp8, active compounds read low",0.978
same,normalized growth,"locus YMR231W, strain pep5, active compounds read low",0.99
same,normalized growth,"locus YMR307W, strain GAS1, active compounds read low",0.902
same,normalized growth,"locus YNL067W, strain RPL9B, active compounds read low",0.987
same,normalized growth,"locus YNL071W, strain lat1, active compounds read low",0.996
same,normalized growth,"locus YNL128W, strain TEP1, active compounds read low",1.05
same,normalized growth,"locus YNL153C, strain GIM3, active compounds read low",0.982
same,normalized growth,"locus YNL183C, strain NPR1, active compounds read low",0.933
same,normalized growth,"locus YNL209W, strain ssb2, active compounds read low",1.03
same,normalized growth,"locus YNL233W, strain BNI4, active compounds read low",0.992
same,normalized growth,"locus YNL248C, strain rpa49, active compounds read low",1.01
same,normalized growth,"locus YNL250W, strain rad50, active compounds read low",0.998
same,normalized growth,"locus YNL271C, strain bni1, active compounds read low",0.994
same,normalized growth,"locus YNL298W, strain CLA4, active compounds read low",0.942
same,normalized growth,"locus YNL307C, strain MCK1, active compounds read low",1.03
same,normalized growth,"locus YNL322C, strain KRE1 (second series), active compounds read low",0.982
same,normalized growth,"locus YNL322C, strain KRE1, active compounds read low",1.05
same,normalized growth,"locus YNR049C, strain mso1, active compounds read low",1.03
same,normalized growth,"locus YNR052C, strain pop2, active compounds read low",0.955
same,normalized growth,"locus YOL006C, strain TOP1, active compounds read low",0.968
same,normalized growth,"locus YOL012C, strain htz1",1.55
same,normalized growth,"locus YOL147C, strain pex11, active compounds read low",1.03
same,normalized growth,"locus YOR001W, strain rrp6, active compounds read low",0.886 (active)
same,normalized growth,"locus YOR061W, strain CKA2, active compounds read low",1.04
same,normalized growth,"locus YOR069W, strain VPS5, active compounds read low",1.05
same,normalized growth,"locus YOR070C, strain gyp1, active compounds read low",1.01
same,normalized growth,"locus YOR080W, strain dia2, active compounds read low",1
same,normalized growth,"locus YOR083W, strain WHI5, active compounds read low",0.922
same,normalized growth,"locus YOR106W, strain vam3, active compounds read low",0.925
same,normalized growth,"locus YOR136W, strain idh2, active compounds read low",1.01
same,normalized growth,"locus YOR144C, strain elg1, active compounds read low",1.02
same,normalized growth,"locus YOR184W, strain ser1, active compounds read low",0.857 (active)
same,normalized growth,"locus YOR231W, strain MKK1, active compounds read low",0.966
same,normalized growth,"locus YOR265W, strain rbl2, active compounds read low",1
same,normalized growth,"locus YOR270C, strain vph1, active compounds read low",0.918
same,normalized growth,"locus YOR290C, strain snf2, active compounds read low",0.989
same,normalized growth,"locus YOR316C, strain cot1, active compounds read low",1.03
same,normalized growth,"locus YPL051W, strain arl3, active compounds read low",1.02
same,normalized growth,"locus YPL055C, strain LGE1, active compounds read low",1.06
same,normalized growth,"locus YPL078C, strain atp4, active compounds read low",1.02
same,normalized growth,"locus YPL106C, strain sse1, active compounds read low",1.13
same,normalized growth,"locus YPL240C, strain hsp82, active compounds read low",1.01
same,normalized growth,"locus YPL256C, strain CLN2, active compounds read low",1.05
same,normalized growth,"locus YPR119W, strain clb2, active compounds read low",1.03
same,normalized growth,"locus YPR141C, strain kar3, active compounds read low",1.05
same,normalized growth,"locus YPR163C, strain tif3, active compounds read low",1.03
same,normalized growth,"locus YPR167C, strain met16, active compounds read low",1.02
same,normalized growth,"strain wtn01, active compounds read low",0.966
